{"source": "PubChem BioAssay (NCI)", "note": "The panel holds about 79,000 compounds, 15% with a hit somewhere; the sample as a whole holds those more often. Calls of active or inactive are those of the source. No stated cut-off is given here; in the data, active means growth inhibition above about 70%; inactive means the rest."}
{"assay": "NCI Yeast Anticancer Drug Screen. Data for the bub3 strain (AID 167)", "conditions": "S. cerevisiae bub3 mutant strain, at 50.0 µM, hits give high values", "outline": "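Growth of a checkpoint-deficient yeast mutant is measured after compound exposure. Values represent inhibition relative to vehicle.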"}
{"smiles": "CCCN1C(=O)c2ccccc2C1=O", "growth inhibition": "-0.55% (inactive)"}
{"smiles": "CCC(CC)COC(=O)c1ccc(O)c(O)c1", "growth inhibition": "99.1% (active)"}
{"smiles": "COc1ccc(C2SCC(=O)N2c2nncs2)cc1", "note": "(stereo not given)", "growth inhibition": "21.7% (inactive)"}
{"smiles": "O=NN(CCCl)C(=O)Oc1cc(Cl)c(Cl)cc1Cl", "growth inhibition": "92% (active)"}
{"smiles": "O=C(c1ccccc1)c1ccccc1S(=O)(=O)Nc1ccccc1", "growth inhibition": "64.2% (inactive)"}
{"smiles": "O=S(O)CCCCCSSc1ccccc1", "growth inhibition": "74.5% (active)"}
{"smiles": "Cc1ccc(C)c(N2C(=O)C(=O)C(c3nc4ccccc4o3)/C(=N\\NC(=O)c3ccccc3O)C2=O)c1", "note": "(stereo not given)", "growth inhibition": "27.4% (inactive)"}
{"smiles": "Nc1ccc2ccccc2c1Cc1c(O)ccc2ccccc12", "growth inhibition": "88.8% (active)"}
{"smiles": "CN(C)CCC(=O)C(=Cc1cc(Cl)cc(Cl)c1)C(=O)CCN(C)C", "growth inhibition": "97.8% (active)"}
{"smiles": "COC(=O)c1c(C(N)=O)c(C)n(NC(=O)c2ccccc2)c1C", "growth inhibition": "-2.65% (inactive)"}
{"smiles": "O=C(O)/C(=C/c1c(O)ccc2ccccc12)c1csc(-c2nc(/C(=C\\c3c(O)ccc4ccccc34)C(=O)O)cs2)n1", "growth inhibition": "90.2% (active)"}
{"smiles": "O=C(O)c1c2c(cc3c1CC1(Cc4cc5c(cc4C1=O)CCC5)C3)CCC2", "note": "(stereo not given)", "growth inhibition": "87.2% (active)"}
{"smiles": "CCc1cccc(C(C)(C)C)c1NC(=S)N/C=C(\\c1ccccc1)S(=O)Cc1ccccc1", "note": "(stereo not given)", "growth inhibition": "73.4% (active)"}
{"smiles": "O=[N+]([O-])c1ccc(N/N=C/COCCO)c([N+](=O)[O-])c1", "growth inhibition": "73.6% (active)"}
{"smiles": "O=C(O)CSc1nc(-c2ccccc2)c(-c2ccccc2)n1-c1ccccn1", "growth inhibition": "47.4% (inactive)"}
{"smiles": "C[C@]12CCC(=O)C=C1CC[C@@H]1[C@@H]2[C@@H](O)C[C@@]2(C)[C@H]1CC[C@]2(O)C(=O)COC(=O)C1CCCC1", "growth inhibition": "82.8% (active)"}
{"smiles": "C[C-](O)O.O/C(=C\\[C-](O)c1ccccc1)c1ccccc1.O/C(=C\\[C-](O)c1ccccc1)c1ccccc1.[Nd+3]", "note": "(stereo not given)", "growth inhibition": "90.2% (active)"}
{"smiles": "[Cl][Pt+2]([Cl])([Cl])[Cl].[NH-]CC1(C[NH-])CCCC1", "growth inhibition": "93% (active)"}
{"smiles": "CSc1ccc2c(c1)S[S@@](=O)N2", "growth inhibition": "51.4% (inactive)"}
{"smiles": "O=S=C(c1ccccc1)N(Cc1ccccc1)Cc1ccccc1", "growth inhibition": "96.8% (active)"}
{"smiles": "NNc1c(Cl)c(F)c(Cl)c(F)c1Cl", "growth inhibition": "54.7% (inactive)"}
{"smiles": "Cc1ccc(C)c(N2C(=O)C(=O)C(c3nc4ccccc4o3)C(=O)C2=O)c1", "growth inhibition": "99.3% (active)"}
{"smiles": "NC(=S)N/N=C/c1ccc(Cl)s1", "growth inhibition": "57.5% (inactive)"}
{"smiles": "O=c1[nH]ccc(CNC23CC4CC(CC(C4)C2)C3)c1O", "growth inhibition": "36.4% (inactive)"}
{"smiles": "CN(C)CCSc1cc(-c2ccccc2)c2ccccc2n1", "growth inhibition": "53.7% (inactive)"}
{"assay": "NCI Yeast Anticancer Drug Screen. Data for the mlh1 rad18 strain (AID 175)", "conditions": "S. cerevisiae mlh1 rad18 strain growth inhibition; at 5.0 µM (retest, dose inferred, filed as 0.5); hits give high values", "outline": "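Vehicle-treated cultures served as the reference for growth inhibition in a yeast strain carrying DNA damage repair alterations exposed to each compound.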"}
{"smiles": "O=[N+]([O-])c1cccc(S(=O)(=O)N/N=C/c2cc(I)cc([N+](=O)[O-])c2O)c1", "growth inhibition": "6% (inactive)"}
{"smiles": "COc1cc(N=Nc2cccc(S(N)(=O)=O)c2)c2ccccc2c1N", "growth inhibition": "5% (inactive)"}
{"smiles": "O=S(=O)(c1ccc(O)cc1)c1ccc(Cl)cc1", "growth inhibition": "4% (inactive)"}
{"smiles": "C[N+](C)=c1ccc2nc3c(cc(NCCCNc4cc5oc6cc(=[N+](C)C)ccc-6nc5c5ccccc45)c4ccccc43)oc-2c1", "growth inhibition": "-15% (inactive)"}
{"smiles": "CC(C)(C)C(=O)/C=C/c1ccc2ccccc2n1", "growth inhibition": "-126% (inactive)"}
{"smiles": "CSc1ccc(/C=N/NC(N)=S)cc1", "growth inhibition": "-119% (inactive)"}
{"smiles": "CN(C)c1ccc(/C=C(\\C#N)c2c(F)cccc2F)cc1", "growth inhibition": "1% (inactive)"}
{"smiles": "O=C(/C=C\\c1ccccc1)N1c2ccccc2CC1c1c[nH]c2ccccc12", "note": "(stereo not given)", "growth inhibition": "7% (inactive)"}
{"smiles": "COc1cccc(C2c3cc4c(cc3OC(Nc3ccccc3)C2C)OCO4)c1O", "note": "(stereo not given)", "growth inhibition": "0% (inactive)"}
{"smiles": "CC(/C=C/c1cccs1)=N\\C(=S)NC(N)=S", "growth inhibition": "-5% (inactive)"}
{"smiles": "C=C1C(=O)O[C@H]2[C@H](OC(C)=O)[C@@H](C)CCC/C(C)=C/CC[C@@]3(C)O[C@@H]3C[C@@H]12", "growth inhibition": "22% (inactive)"}
{"smiles": "CC(=O)O/C=C\\COC(C)=O", "growth inhibition": "2% (inactive)"}
{"smiles": "Cn1cc(NC(=O)c2cc(NC(=O)CCCCCCCCC(=O)Nc3cc(C(=O)Nc4cc(C(=O)NCCC(N)N)n(C)c4)n(C)c3)cn2C)cc1C(=O)NCCC(=N)N", "growth inhibition": "88% (active)"}
{"smiles": "CCCCCCCNCCCCCC", "growth inhibition": "78% (active)"}
{"smiles": "Cc1ccc(S(=O)(=O)N(c2ccccc2-c2ccccc2)C(C)C(=O)O)cc1", "note": "(stereo not given)", "growth inhibition": "5% (inactive)"}
{"smiles": "CCCN1C(=O)c2ccccc2C1=O", "growth inhibition": "4% (inactive)"}
{"smiles": "CCC(CC)COC(=O)c1ccc(O)c(O)c1", "growth inhibition": "-6% (inactive)"}
{"smiles": "COc1ccc(C2SCC(=O)N2c2nncs2)cc1", "note": "(stereo not given)", "growth inhibition": "2% (inactive)"}
{"smiles": "O=NN(CCCl)C(=O)Oc1cc(Cl)c(Cl)cc1Cl", "growth inhibition": "96% (active)"}
{"smiles": "O=C(c1ccccc1)c1ccccc1S(=O)(=O)Nc1ccccc1", "growth inhibition": "-2% (inactive)"}
{"smiles": "O=S(O)CCCCCSSc1ccccc1", "growth inhibition": "4% (inactive)"}
{"smiles": "Cc1ccc(C)c(N2C(=O)C(=O)C(c3nc4ccccc4o3)/C(=N\\NC(=O)c3ccccc3O)C2=O)c1", "note": "(stereo not given)", "growth inhibition": "5% (inactive)"}
{"smiles": "Nc1ccc2ccccc2c1Cc1c(O)ccc2ccccc12", "growth inhibition": "6% (inactive)"}
{"smiles": "CN(C)CCC(=O)C(=Cc1cc(Cl)cc(Cl)c1)C(=O)CCN(C)C", "growth inhibition": "-4% (inactive)"}
{"smiles": "COC(=O)c1c(C(N)=O)c(C)n(NC(=O)c2ccccc2)c1C", "growth inhibition": "-4% (inactive)"}
{"smiles": "O=C(O)/C(=C/c1c(O)ccc2ccccc12)c1csc(-c2nc(/C(=C\\c3c(O)ccc4ccccc34)C(=O)O)cs2)n1", "growth inhibition": "68% (inactive)"}
{"smiles": "O=C(O)c1c2c(cc3c1CC1(Cc4cc5c(cc4C1=O)CCC5)C3)CCC2", "note": "(stereo not given)", "growth inhibition": "55% (inactive)"}
{"smiles": "CCc1cccc(C(C)(C)C)c1NC(=S)N/C=C(\\c1ccccc1)S(=O)Cc1ccccc1", "note": "(stereo not given)", "growth inhibition": "14% (inactive)"}
{"smiles": "O=[N+]([O-])c1ccc(N/N=C/COCCO)c([N+](=O)[O-])c1", "growth inhibition": "1% (inactive)"}
{"smiles": "O=C(O)CSc1nc(-c2ccccc2)c(-c2ccccc2)n1-c1ccccn1", "growth inhibition": "8% (inactive)"}
{"smiles": "C[C@]12CCC(=O)C=C1CC[C@@H]1[C@@H]2[C@@H](O)C[C@@]2(C)[C@H]1CC[C@]2(O)C(=O)COC(=O)C1CCCC1", "growth inhibition": "-7% (inactive)"}
{"smiles": "C[C-](O)O.O/C(=C\\[C-](O)c1ccccc1)c1ccccc1.O/C(=C\\[C-](O)c1ccccc1)c1ccccc1.[Nd+3]", "note": "(stereo not given)", "growth inhibition": "30% (inactive)"}
{"smiles": "[Cl][Pt+2]([Cl])([Cl])[Cl].[NH-]CC1(C[NH-])CCCC1", "growth inhibition": "56% (inactive)"}
{"smiles": "CSc1ccc2c(c1)S[S@@](=O)N2", "growth inhibition": "-3% (inactive)"}
{"smiles": "O=S=C(c1ccccc1)N(Cc1ccccc1)Cc1ccccc1", "growth inhibition": "1% (inactive)"}
{"smiles": "NNc1c(Cl)c(F)c(Cl)c(F)c1Cl", "growth inhibition": "17% (inactive)"}
{"smiles": "Cc1ccc(C)c(N2C(=O)C(=O)C(c3nc4ccccc4o3)C(=O)C2=O)c1", "growth inhibition": "15% (inactive)"}
{"smiles": "NC(=S)N/N=C/c1ccc(Cl)s1", "growth inhibition": "-6% (inactive)"}
{"smiles": "O=c1[nH]ccc(CNC23CC4CC(CC(C4)C2)C3)c1O", "growth inhibition": "6% (inactive)"}
{"smiles": "CN(C)CCSc1cc(-c2ccccc2)c2ccccc2n1", "growth inhibition": "15% (inactive)"}
